# Results from PubChem BioAssay (NCI).
# Compounds without any hit were thinned out: in the full panel of roughly 83,000, 20% have a hit.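 A percent growth of 40 corresponds to 60% growth inhibition; 0 means no net growth; -100 means all cells died. Active threshold: below 10.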 The source made the active and inactive calls.
# System: SN12C renal
# Assay: NCI-60 one-dose screen, 48 h (100 = growth as untreated, 0 = no growth, -100 = all killed)
# Settings: 10 µM unless noted
row,SMILES,growth
1,COc1ccc(C(=O)/C=C/c2ccc(Cl)c(Cl)c2)cc1S(N)(=O)=O,-2.78% (active)
2,Cc1cc(N=C2NC(=O)CS2)n[nH]1,101% (inactive)
3,COc1ccc(C(=O)/C=C/c2cccc(Br)c2)cc1S(N)(=O)=O,-79.2% (active)
4,COc1ccc(NC(=O)Cn2c3c(sc2=O)[C@H]2[C@@H](O)[C@@H](O)[C@H](O)[C@@H]2CS3)cc1,98.8% (inactive)

# System: UO-31 renal
# Assay: as above
# Settings: 10 µM unless noted
row,SMILES,growth
1,O=C(NNc1nc2cc(C(F)(F)F)ccc2n2cccc12)c1cnccn1,-64.6% (active)
2,Cc1cccc(NC(=O)[C@]23CCC(C)(C)CC2C2=CCC4[C@@]5(C)C[C@@H](O)[C@H](O)[C@@](C)(CO)C5CC[C@@]4(C)[C@]2(C)CC3)c1 (some centres not stated),14.3% (inactive)
3,CCCCSc1nc(NCCc2c[nH]c3ccccc23)c(C#N)c(-c2ccc(F)cc2)n1,56.3% (inactive)
4,COc1ccc(-c2ccnc(SCc3cc4cc(Cl)ccc4[nH]c3=O)n2)cc1,79.1% (inactive)
5,O=c1[nH]c2ccccc2cc1CSc1nccc(-c2ccc3ccccc3c2)n1,78.6% (inactive)
6,CCCCCCCCc1ccc(S(=O)(=O)Nc2ccc(CC)cc2C(=O)O)cc1,84.8% (inactive)
7,COc1cc(OC)c2c3nc4cc(C)c(C)cc4nc3n(CCN(C)C)c2c1,-68.6% (active)
8,N#Cc1c(-c2cccc(O)c2O)cc(-c2ccc3ccccc3c2)[nH]c1=O,55.9% (inactive)
9,O=c1[nH]n(C(=S)N/N=C/c2ccccc2Cl)c(=O)c2ccccc12,15.6% (inactive)
10,COc1ccc(C(=O)/C=C/c2cccc(Cl)c2Cl)cc1S(N)(=O)=O,-81.3% (active)
11,COc1ccc(C(=O)/C=C/c2cccnc2)cc1S(N)(=O)=O,28% (inactive)
12,Cc1cc2nc3c4ccccc4n(CC4=NCCN4)c3nc2cc1C,-95.2% (active)
13,CCCCCCCCc1ccc(C(=O)Nc2cccc(P(=O)(O)O)c2)cc1,97.5% (inactive)
14,Cc1cc2nc3c([nH]c2cc1C)c1ccc(=O)cc1n3CCN(C)C,12.5% (inactive)
15,O=C(c1ccc(Cl)cc1)c1ccc(OCCCN2CCN(c3ccncc3)CC2)cc1,40% (inactive)
16,CCCCSc1nc(NCCc2c[nH]c3ccccc23)c(C#N)c(-c2ccccc2)n1,45.5% (inactive)
17,O=C1N/C(=N\c2nccs2)S/C1=C\C=C/c1ccccc1,25.5% (inactive)

row,SMILES,growth
1,CC(=O)OC[C@@]1(C)C2CC[C@]3(C)C(CC=C4C5CC(C)(C)CC[C@]5(C(=O)Nc5cccc(C)c5)CC[C@]43C)[C@@]2(C)C[C@@H](OC(C)=O)[C@@H]1OC(C)=O (some centres not stated),37.4% (inactive)
2,COc1ccc(C(SCCNCc2cc(N(C)C)ccn2)(c2ccccc2)c2ccccc2)cc1,15.4% (inactive)
3,O=c1onc(-c2cc3ccccc3nc2Cl)n1-c1cccc2ccccc12,38.2% (inactive)
4,COc1ccc(C2=NN(c3ccccc3)C(c3ccc(OCc4ccccc4)c(OC)c3)C2)cc1OC (configuration not stated),86.8% (inactive)
5,Nc1n[nH]c2cccc(C#Cc3cccc(NC(=O)c4cccc(Cl)c4)c3)c12,21.5% (inactive)
6,O=C(Cn1c2c(sc1=O)[C@H]1[C@@H](O)[C@@H](O)[C@H](O)[C@@H]1CS2)N1CCOCC1,91.1% (inactive)
7,CC(=O)Nc1cccc(Nc2nc(N[C@H]3CCCc4ccccc43)c3ccccc3n2)c1,91.8% (inactive)
8,N/C(=N\c1nc2ccccc2s1)NC(=O)NCCCCCCO,43.5% (inactive)
9,COc1ccc2c(c1)C(=N/N=C(\C)c1ccc(OC)c(S(N)(=O)=O)c1)C(=O)N2,95.1% (inactive)
10,CCCSc1nc(NCCc2c[nH]c3ccccc23)c(C#N)c(-c2ccc(F)cc2)n1,68.7% (inactive)
11,O=c1[nH]c2ccccc2cc1CSc1cccc(Nc2nccc(-c3ccc4ccccc4c3)n2)c1,73.4% (inactive)
12,CCN(CC)c1ccnc(CNCCSC(c2ccccc2)(c2ccccc2)c2ccc(C)cc2)c1,-20.8% (active)
13,CN(C)CCn1c2ccccc2c2nc3cc(C(F)(F)F)ccc3nc21,11.9% (inactive)
14,CC1(C)CC[C@]2(C(=O)Nc3ccc(Br)cc3)CC[C@]3(C)C(=CCC4[C@@]5(C)C[C@@H](O)[C@H](O)[C@@](C)(CO)C5CC[C@]43C)C2C1 (some centres not stated),21.1% (inactive)
15,CCC(C)(C)c1ccc(OCCCCCCN2CCN(c3ccncc3)CC2)cc1,28.2% (inactive)
16,COc1ccc(C(=O)/C=C/c2ccc(Cl)c(Cl)c2)cc1S(N)(=O)=O,-80.5% (active)
